Here are results for seven sequences from the supplement of paper PMC6555819.

What all share (assay): PBM binding z-score (relative to random genomic background probes); higher = stronger binding; sequences stand for … in GC…GCGATTGACAGCGTAGAATGAAGG
Assay [1] deals with FXR:RXRa (NR concentration 270 nM, RXRa partner concentration 90 nM). An outline of the steps: (§1)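 Binding z-scores were set against random background probes. The data came from custom Agilent 4×180K protein-binding microarrays carrying double-stranded probes with 34-nt variable regions, incubated 1 h with ligand-free nuclear receptor dimers. Partner-specific antibodies detected binding, and scanned fluorescence was regression-normalized.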

In assay [2] the test system is LXRa:RXRa (NR concentration 270 nM, RXRa partner concentration 90 nM). Put shortly:
as §1

Assay [3] deals with LXRa homodimer (NR concentration 270 nM). Put shortly: as §1
The subject of assay [4] is LXRb:RXRa (NR concentration 270 nM, RXRa partner concentration 90 nM). Put shortly: as §1
Assay [5] has as its system LXRb homodimer (NR concentration 270 nM). An outline of the steps: as §1
Assay [6] deals with PPARa:RXRa (NR concentration 270 nM, RXRa partner concentration 90 nM). Put shortly: as §1
The subject of assay [7] is PPARg:RXRa (NR concentration 180 nM, RXRa partner concentration 90 nM). Put shortly: as §1
Assay [8] relates to PPARg:RXRa 270nM:90nM, anti-RXR (NR concentration 270 nM, RXRa partner concentration 90 nM). An outline of the steps: as §1
The test system of assay [9] is PPARg:RXRa 30nM:10nM, anti-RXR (NR concentration 30 nM, RXRa partner concentration 10 nM). An outline of the steps: as §1
The subject of assay [10] is PPARg:RXRa 90nM:30nM, anti-RXR (NR concentration 90 nM, RXRa partner concentration 30 nM). An outline of the steps:
as §1

Assay [11] concerns PPARg:RXRa DBDmut IVT, anti-RXR (DBD mutation: RXRa K156A/R161A, NR concentration 270 nM, RXRa partner concentration 90 nM). Put shortly: as §1
Assay [12] relates to PPARg:RXRa IVT, anti-PPARg (NR concentration 270 nM, RXRa partner concentration 90 nM). Put shortly: as §1
In assay [13] the test system is PPARg DBDmut:RXRa IVT, anti-PPARg (DBD mutation: PPARg1 K132A/R137A, NR concentration 270 nM, RXRa partner concentration 90 nM). Put shortly: as §1
Assay [14] concerns PPARg DBDmut IVT, anti-PPARg (DBD mutation: PPARg1 K132A/R137A, NR concentration 270 nM). An outline of the steps: as §1
Assay [15] deals with PPARg homodimer (NR concentration 180 nM). An outline of the steps: as §1
In assay [16] the test system is PXR:RXRa (NR concentration 270 nM, RXRa partner concentration 90 nM). Put shortly:
as §1

Assay [17] relates to PXR homodimer (NR concentration 270 nM). Put shortly: as §1
Assay [18] has as its system RARa:RXR (NR concentration 270 nM, RXRa partner concentration 90 nM). Put shortly: as §1
Assay [19] deals with RARa homodimer (NR concentration 270 nM). Put shortly: as §1
The subject of assay [20] is RARb:RXRa (NR concentration 270 nM, RXRa partner concentration 90 nM). An outline of the steps:
as §1

Turning to CCTAGTTGGTCAGGAGTTCACACACCGGATATGA, the PBM binding z-score in [1] was 1.64; in [2] it was 2.22; in assay [3], 1.92; in assay [4] it was 1.85; in assay [5], 0.3; in assay [6], 2.2. The PBM binding z-score in [7] was found to be 1.24; in [8], 1.95; in [9], 0.752; in assay [10] it was 1.49; in assay [11], 1.01; in assay [12], 1.1. Also, the PBM binding z-score amounted to 0.396 in [13]; 0.284 in assay [14]; 2.47 in [15]; 3.66 in assay [16]; 3.68 in [17]; 2.36 in [18]. The PBM binding z-score in [19] was 1.42; in assay [20], 2.39.
As to TCAGACAGGTGAAGTTAACTCAGGTACGCAGTCG, the PBM binding z-score in assay [1] was 0.865; in [2], 0.967; in assay [3] it was 0.0333; in assay [4], 0.725; in assay [5], -0.0783; in assay [6], 1.17. Further, the PBM binding z-score stood at 0.534 in assay [7]; 2.18 in [8]; 3.93 in [9]; 2.75 in assay [10]; 2.34 in assay [11]; 0.646 in assay [12]. Further, the PBM binding z-score was 0.282 in [13]; -0.426 in assay [14]; 0.226 in [15]; 0.543 in assay [16]; 0.31 in assay [17]; 0.876 in assay [18]. Further, the PBM binding z-score in assay [19] turned out to be 0.495; in assay [20], 1.03.
With CCTTACGGGTCATGGTTATAGCACGGGTGGTACG, the PBM binding z-score in assay [1] was 5.13; in assay [2], 3.14; in assay [3], -0.115; in assay [4], 2.68; in assay [5] it was -0.0469; in assay [6] it was 4.97. The PBM binding z-score in assay [7] turned out to be 3.99; in assay [8], 4.19; in assay [9] it was 1.44; in assay [10], 3.03; in assay [11], 1.34; in assay [12] it was 3.31. In addition, the PBM binding z-score in assay [13] is 0.473; in [14], -0.548; in [15], 1.58; in [16], 2.96; in assay [17], 0.0669; in [18], 3.6. For the same sequence, the PBM binding z-score in [19] is 0.484; in assay [20], 3.64.
Regarding TATCGGAGGACACGAAAGGTCAGAGCTCGACATC, the PBM binding z-score in assay [1] was determined as 3.35; in [2] it was 4.54; in [3], 4.27; in assay [4] it was 3.43; in [5], 0.855; in assay [6], 3.93. In addition, the PBM binding z-score in [7] worked out at 2.18; in [8], 2.81; in assay [9], 1.03; in [10], 2.13; in assay [11], 0.425; in [12] it was 2.37. The PBM binding z-score in assay [13] turned out to be 0.89; in assay [14], 0.344; in assay [15] it was 2.86; in [16], 4.25; in [17], 0.981; in [18], 4.73. Besides, the PBM binding z-score in [19] came out at 1.49; in assay [20], 4.37.
As for TCTTGTAGATCAATAGAGGTTAAGATAGTGCGCT, the PBM binding z-score in assay [1] is 1.04; in assay [2] it was 3.81; in assay [3], 0.813; in assay [4], 1.97; in assay [5], -0.0819; in assay [6], 1.99. Moreover, the PBM binding z-score is 0.479 in [7]; 1.59 in [8]; 2.43 in assay [9]; 2.03 in assay [10]; 1.55 in assay [11]; 0.959 in assay [12]. The PBM binding z-score in [13] is 0.251; in [14], 0.77; in assay [15], 0.455; in [16], 2.26; in assay [17], -0.0224; in [18], 2.09. Besides, the PBM binding z-score stood at 0.236 in assay [19] and 0.832 in assay [20].
As to CGTCCAAGGTCAGCAGTTCAGTGAAAGCGACGTG, the PBM binding z-score in assay [1] is 5.17; in [2], 3.5; in assay [3] it was 0.594; in [4], 2.73; in assay [5], -0.167; in [6], 4.42. The PBM binding z-score in [7] came out at 2.78; in [8], 3.37; in assay [9] it was 0.482; in [10], 1.82; in assay [11] it was 2.51; in assay [12], 2.84. The PBM binding z-score came to 0.0799 in assay [13]; 0.847 in assay [14]; 1.67 in assay [15]; 3.52 in assay [16]; 1.29 in [17]; 3.96 in assay [18]. Besides, the PBM binding z-score in assay [19] amounted to 0.38; in assay [20], 5.29.
Regarding AAATGTAGGTTACATCCGGGTCATTCAGGCTATG, the PBM binding z-score in [1] is 2.37; in assay [2], 4.34; in assay [3] it was 1.56; in [4], 2.86; in assay [5], 0.424; in [6], 4.62. For the same sequence, the PBM binding z-score in [7] was found to be 6.92; in [8], 5.78; in assay [9] it was 2.95; in assay [10], 5.22; in assay [11], 8.29; in assay [12], 8.08. Also, the PBM binding z-score in [13] was determined as 3.52; in assay [14], 2.02; in assay [15], 2.68; in assay [16], 3.79; in [17], 2.33; in assay [18] it was 3.75. Further, the PBM binding z-score came out at 1.1 in assay [19] and 2.28 in assay [20].
